# Inconclusive results are not listed. Where a call stands in place of a potency, no number is given. Active and inactive are the calls of the source. Calls follow the shape of the dose curve; as a rule, active = well fitted inhibition curve with a large enough effect; inconclusive = small, poorly fitted or top-dose-only effect; inactive = flat fitted curve, though single readings scatter.
# Test system: Zika virus NS2B-NS3 protease
# Assay: Primary screen GU AMC qHTS for Zika virus inhibitors (AID 1347154); also: nearly all actives have a fitted effect of over 70% in size
# Conditions: Zika NS2B-NS3 unlinked protease, AMC fluorogenic substrate; series mostly up to 54.1 µM
# Summary of the method: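 Unlinked Zika NS2B hydrophilic domain–NS3 protease complex at 25 nM in 10 mM Tris-HCl pH 8.0, 0.01% Tween 20, with an AMC peptide substrate. Fluorescence change (340/450 nm) over 15 min at room temperature, normalized to controls, fitted to 4-parameter Hill.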
# Potency is read from the fitted curve at half-maximal effect.
row,Compound,Potency
1,CCOc1ncc(F)c(=O)[nH]1,inactive
2,CN1N=C(C(N)=O)CCC1=O,inactive
3,CC(C)(C)NCC(O)COc1ccccc1OCC1CCCO1 (stereo not drawn),inactive
4,COC(=O)CCCCC(CCSS/C(CCO)=C(\C)N(C=O)Cc1cnc(C)nc1N)SC(C)=O (stereo not drawn),inactive
5,Cc1ccc(Cl)c(OCC(O)CNC(C)(C)C)c1 (stereo not drawn),inactive
6,CN1CCC(Nc2ncc3ncnc(Nc4ccc(F)c(Cl)c4)c3n2)CC1,inactive
7,CC(=O)Nc1ccn(C2COC(COC(=O)c3ccccc3)O2)c(=O)n1 (stereo not drawn),inactive
8,CN(C)CCOC(c1ccccc1)c1ccc(Br)cc1 (stereo not drawn),inactive
9,Cc1oc(=O)oc1COC(=O)[C@@H]1N2C(=O)[C@@H](NC(=O)[C@H](N)c3ccccc3)[C@H]2SC1(C)C,inactive
10,COc1ccc2nc(SCc3ncc(C)c(OC)c3C)[nH]c2c1,inactive
11,O=C(c1ccccc1)c1ccccc1,inactive
12,Cc1cccc(N(C)C(=S)Oc2ccc3c(c2)CCC3)c1,inactive
13,CCOC(=O)N1CCC(Nc2ccc(Cl)cc2N)CC1,inactive
14,COC(=O)c1cc(S(N)(=O)=O)ccc1OC,inactive
15,Cn1cc(S(C)=O)c(=O)c2ccc(F)cc21 (stereo not drawn),inactive
16,O=C(c1cc(O)c(O)c(O)c1)c1ccc(O)c(O)c1O,891 nM (active)
17,CO[C@@H]1[C@@H](O[C@@H]2O[C@H](C)[C@@H](O[C@H]3C[C@@](C)(O)[C@@H](O)[C@H](C)O3)[C@H](N(C)C)[C@H]2O)[C@@H](CC=O)C[C@@H](C)[C@@H](O[C@@H]2CC[C@H](N(C)C)[C@@H](C)O2)/C=C/C=C/C[C@@H](C)OC(=O)C[C@H]1OC(C)=O,inactive
18,CCCCN(CCN(CCCC)C(=O)N1CCOCC1)C(=O)N1CCOCC1,inactive
19,O=C(O)CCC(=O)OC[C@@H](NC(=O)C(Cl)Cl)[C@H](O)c1ccc([N+](=O)[O-])cc1,inactive

row,Compound,Potency
1,OC1(c2ccc(Cl)cc2)CCNCC1,inactive
2,COC(=O)c1c(Cl)c(Cl)c(C(=O)OC)c(Cl)c1Cl,inactive
3,Cc1cc(=O)oc2cc(O[C@@H]3SC[C@@H](O)[C@H](O)[C@H]3O)ccc12,inactive
4,C/C(=N/NC(=O)c1ccncc1)C(=O)O,inactive
5,CC(C)(C)C1CCC(CC2=C(O)c3ccccc3C(=O)C2=O)CC1 (stereo not drawn),inactive
6,CCN(CC)CCN,inactive
7,CCOC(=O)Oc1ccc(CCNC(=O)[C@H](CCSC)NC(C)=O)cc1OC(=O)OCC,inactive
8,COC(=O)C1=C(C)NC(C)=C(C(=O)OCCc2ccc(N3CCN(C(c4ccccc4)c4ccccc4)CC3)cc2)C1c1cccc([N+](=O)[O-])c1 (stereo not drawn),inactive
9,CCCCCCCCCCCCCC[N+](C)(C)C,inactive
10,CC1c2ccccc2CN1NC(=O)c1ccc(Cl)c(S(N)(=O)=O)c1 (stereo not drawn),inactive
11,CCCCCCCCCCCCCCCCCCNC(=O)OC1CCN(C(=O)OC[C@H](COC(=O)N(Cc2cccc[n+]2CC)C(=O)c2ccccc2OC)OC)CC1,inactive
12,CCOC(=O)NNc1nncc2ccccc12,inactive
13,CCN1C(=O)c2ccccc2C1Nc1ccc(OCCN2CCCCC2)cc1 (stereo not drawn),inactive
14,CC(=O)O[C@H]1CC[C@@]2(C)C(=CC[C@@H]3[C@@H]2CC[C@]2(C)C(C(C)=O)=CC[C@@H]32)C1,inactive
15,CCCCCC1Nc2cc(C(F)(F)F)c(S(N)(=O)=O)cc2S(=O)(=O)N1 (stereo not drawn),inactive
16,C[N+](C)(CCOc1ccccc1)Cc1cccs1,inactive
17,CC(=O)OCC(=O)Nc1cc(C#N)cc(NC(=O)COC(C)=O)c1Cl,inactive
18,COc1cc(S(N)(=O)=O)cc(C(=O)O)c1OC,inactive
19,CCOC(=O)c1ccc(OCCN2C[C@H](O)[C@@H](O)[C@H](O)[C@H]2CO)cc1,inactive

# Source: PubChem BioAssay (NCATS)
